Screening data: PubChem, National Center for Advancing Translational Sciences (NCATS)
This is a sample that favours compounds with a hit; in the whole collection about 19% have one here.
HepG2 viability = counter-screen for TGF-b inhibitors: cytotoxicity in HepG2 cells; Potency, µM (doses to about 46.1 µM), for inactives: at the top dose activity change, negative = cytotoxicity, actives largely listed as cytotoxic; HepG2 CAGA-GFP viability, ATP luminescence, 18 h; AID 588856; 0.76% of 410,000 active; note: potency is the fitted concentration of half-maximal effect
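CellTiter-Glo luminescence gave cytotoxicity after 18 hours at 37 degrees C. The cells were HepG2 CAGA-GFP in 1% FBS DMEM, stimulated with 500 pg/mL TGF-beta after compound addition. %Activity was normalised to no-cell wells (complete cell-killing) and DMSO (no toxicity), and curves were fitted and classified.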
TDP1 block = blocks human tyrosyl-DNA phosphodiesterase 1 | Potency, µM (series often up to 130 µM), for inactives: top-dose activity change, negative = inhibition, usual class: inhibitors | 0.28% of 350,000 active | recombinant TDP1, AlphaScreen DNA substrate cleavage; note: potency is the fitted concentration of half-maximal effect; % is set by controls: 0 for no effect and ±100 for the full control effect; nearly all actives have a fitted effect of over 40% in size
Target sequence (Q9NUW8 whole entry, looked up): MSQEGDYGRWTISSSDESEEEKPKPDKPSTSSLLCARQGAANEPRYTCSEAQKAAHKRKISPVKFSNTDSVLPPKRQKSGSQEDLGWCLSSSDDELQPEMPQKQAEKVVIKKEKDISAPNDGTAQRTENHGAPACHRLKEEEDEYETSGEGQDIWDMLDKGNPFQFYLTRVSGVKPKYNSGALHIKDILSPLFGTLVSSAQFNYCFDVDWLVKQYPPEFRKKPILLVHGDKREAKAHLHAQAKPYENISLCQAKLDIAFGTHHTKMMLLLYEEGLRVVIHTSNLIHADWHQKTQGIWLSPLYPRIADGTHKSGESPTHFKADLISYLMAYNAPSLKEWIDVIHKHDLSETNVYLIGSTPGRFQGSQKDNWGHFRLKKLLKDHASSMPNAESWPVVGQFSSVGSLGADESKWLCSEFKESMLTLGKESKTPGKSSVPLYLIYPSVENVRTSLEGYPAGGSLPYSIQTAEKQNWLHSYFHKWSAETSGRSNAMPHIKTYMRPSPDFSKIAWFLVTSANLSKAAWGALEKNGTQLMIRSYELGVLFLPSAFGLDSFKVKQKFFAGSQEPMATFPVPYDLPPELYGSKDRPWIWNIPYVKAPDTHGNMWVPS
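Compounds were preincubated with Tdp1 (1 nM final) for 15 min at room temperature before substrate (15 nM final) started a 5 min reaction; beads (10 ug/ml final) were then added for 10 min before AlphaScreen detection.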
DT40 TDP1 no CPT = qHTS for Inhibitors of human tyrosyl-DNA phosphodiesterase 1 (TDP1): qHTS in cells in absence of CPT; DT40 Tdp1-/- hTDP1 cells, no CPT, ATP luminescence, 48 h; Potency, µM (doses to about 46.2 µM), inactives show at the highest dose activity change, negative = growth inhibition, most hits filed as inhibitors; 15% of 420,000 active; note: potency is the fitted concentration of half-maximal effect; % is set by controls: 0 for no effect and ±100 for the full control effect; nearly all actives have a fitted effect of over 55% in size
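A cellular qHTS used chicken DT40 cells lacking endogenous Tdp1 but carrying stably transfected human TDP1. Compounds were applied without camptothecin, and cell growth kinetics were judged by ATP-dependent luminescence after ≥48 hr.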
IL1B secr inh = inflammasome signaling inhibition, IL-1 beta readout; 4.7% of 360,000 active; THP-1 LPS/ATP IL-1B secretion, AlphaLISA, 16 h; active compounds read low; activity change, % at 57.5 µM; AID 743279; in the data active = activity change below about -50%; inconclusive = mostly about -30% to -49%; note: % is set by controls: 0 for no effect and ±100 for the full control effect
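THP-1 cells pretreated 1 hr with compounds (up to 57.5 uM final), then stimulated with LPS (250 ng/mL final) plus ATP (1.25 mM final); secreted IL-1B measured by AlphaLISA after 16 hr, decreased signal indicating inhibition.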
TGFb SMAD3 inh = TGF-b pathway inhibition | HepG2 CAGA-GFP TGF-b/SMAD3 reporter, GFP fluorescence, 18 h; TGF-beta stimulated, 500 pg/mL final | Potency, µM (top dose mostly 46.1 µM), for inactives: top-dose activity, negative = inhibition, most hits filed as inhibitors | 1.2% of 410,000 active; note: potency is the fitted concentration of half-maximal effect; % is set by controls: 0 for no effect and ±100 for the full control effect; nearly all actives have a fitted effect of over 65% in size
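Using HEPG2 CAGA-GFP reporter cells at 1000 cells/well, we pinned test compounds, stimulated with recombinant TGF-beta (500 pg/mL final) and measured total well GFP after 18 h.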
DT40 TDP1 CPT = DT40-hTDP1 cell growth loss with CPT | Potency, µM (doses to about 46.2 µM), inactives show at the highest dose activity change, negative = growth inhibition, actives largely listed as inhibitors | 12% of 420,000 active | chicken DT40 Tdp1-/-;hTDP1 cells + 20 nM CPT, ATP luminescence, 48 h; note: potency is the fitted concentration of half-maximal effect; % is set by controls: 0 for no effect and ±100 for the full control effect; nearly all actives have a fitted effect of over 55% in size
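Chicken DT40 Tdp1-/- cells complemented with human TDP1, 400 cells/well, exposed to compounds plus 20 nM camptothecin for at least 48 h at 37 C; viability read as ATP content by CellTiter-Glo luminescence.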
The depositor's hits bear a star; u = inconclusive; x = no result given; [ ] = another dose, or the depositor's remark. Unless noted, calls come from the whole dose curve; as a rule, active = well fitted curve in the direction sought with a large enough effect; inconclusive = small, poorly fitted or top-dose-only effect, or another doubt; inactive = no such curve, though single readings can be large; an effect the other way counts as inactive or inconclusive.

SMILES | HepG2 viability | TDP1 block | DT40 TDP1 no CPT | IL1B secr inh | TGFb SMAD3 inh | DT40 TDP1 CPT
O=C(c1ccco1)N1CCN(C(=S)Nc2ccccc2C(F)(F)F)CC1 | 0% | 1% | -4% | -6 | 17% | -16%
Cc1ccc(S(=O)(=O)NCC(=O)OCC(=O)N2CCN(C(=O)c3ccco3)CC2)cc1C | 0% | -5% | -13% | 8 | 0% | -4%
NC(=O)COc1ccccc1/C=C1/SC(=O)N(CC(=O)N2CCc3ccccc3C2)C1=O | -25% | 6% | 18µM* | -19 | -5% | 21µM*
Cc1cc(C)cc(NC(=O)c2ccc3c(c2)nnn3C2CCCC2)c1 | -31% | 5% | 1.5µM* | x | -14% | 1.3µM*
CC(C)CNC(=O)COC(=O)c1c2c(nc3ccccc13)/C(=C\c1cccs1)CC2 | -31% | x | 21µM* | -5 | -13% | u
OCc1nc2ccccc2n1CC(O)COc1ccccc1 (configuration not stated) | 8% | 1% | -15% | -23 | 1% | -16%
COCCCn1c(C)nc2c(c1=O)c1nc3ccccc3nc1n2CCc1ccccc1 | -1% | 0% | 16µM* | -12 | -3% | u
CC(C)c1ccc(NC(=O)c2cc(S(=O)(=O)NCCC3=CCCCC3)ccc2F)cc1 | 13µM* | -5% | 18µM* | x | u | 18µM*
C=CCn1c(COc2cccc(C)c2C)nnc1SCC(=O)N1CCN(c2ccccc2)CC1 | -69% | 1% | u | -55* | 4.5µM* | u
COc1ccc(C(=O)COC(=O)C(Cc2c[nH]c3ccccc23)NC(=O)c2ccc(C(C)(C)C)cc2)cc1 (configuration not stated) | 1% | 2%[12.3 µM] | 13µM* | x | -3% | 18µM*
CC(C)NC(=O)[C@H](CSCc1ccccc1)N1Cc2ccccc2C1=O | -3% | 3% | -5% | -5 | 6% | 7%
COc1cc(-c2noc(C)c2C#CC2(O)CCCCC2)cc(OC)c1OC | -6% | x | 21µM* | u | 7% | u
CCOc1cccc(NC(=O)C2CC(=O)N(C)C(=Nc3cccc(OC)c3)S2)c1 (configuration not stated) | -77% | -5%[12.3 µM] | u | x | u | u
C=CCc1c(C)nc2nc(SCC(=O)Nc3cccc(Cl)c3)nn2c1C | 3% | 8% | -92% | x | -5% | 21µM*
Cc1cccc(C)c1NC(=O)C(=O)NCC1CCCN1S(=O)(=O)c1ccccc1 (configuration not stated) | -2% | -2% | 12µM* | 20 | 0% | u
O=C(c1cccc(S(=O)(=O)Nc2ccc(F)cc2)c1)N1CCOCC1 | -2% | 0% | -3% | 13 | -7% | -2%
CCn1nc(NS(=O)(=O)c2ccccc2)c2cc3ccccc3nc21 | -9% | 3% | u | 42 | -24% | 23µM*
Cc1cc(F)ccc1NC(=O)CS(=O)(=O)c1cccc2nsnc12 | -1% | 5% | -11% | x | 0% | 11%
Cc1cc(C)cc(N2C(=O)c3nccnc3C2=O)c1 | 12% | 4% | -9% | 24 | -3% | -1%
CCOc1ccccc1C(=O)N1CC(=O)Nc2ccc(C)cc2C1c1ccccc1 (configuration not stated) | 9% | 3% | 23µM* | x | 6% | u
Cc1oc(-c2ccccc2F)nc1CS(=O)(=O)CC(=O)NCCc1ccc(Cl)cc1 | -23% | 1% | -27% | x | u | u
COc1ccc2[nH]cc(CCNc3ncncc3-c3ccc4c(c3)OCO4)c2c1 | x | x | 18µM* | x | x | 6.5µM*
COc1ccc(C2CC(c3ccccc3)=NN2C(=O)CN2N=NC3C(=O)N(c4cccc(F)c4)C(=O)C32)cc1 (configuration not stated) | 5% | 9% | u | -6 | -4% | -26%
CC(C)CC(=O)N1CC(C)N(C(=O)CC(C)C)CC1C (configuration not stated) | x | -6% | x | x | x | x
CCOC(=O)COc1ccc(/C=C(\C#N)c2nc3ccc(C)cc3[nH]2)cc1OC | -61% | -11% | u | x | u | u
SMILES | HepG2 viability | TDP1 block | DT40 TDP1 no CPT | IL1B secr inh | TGFb SMAD3 inh | DT40 TDP1 CPT
O=C1C[C@H]2C=CCc3cccc(c32)CN1Cc1ccc(Cl)cc1 | -59% | x | 13µM* | x | 10µM* | u
COc1ccccc1N1CCN(S(=O)(=O)CCNC(=O)c2ccccc2Br)CC1 | -3% | 3% | -28% | 8 | 3% | -26%
O=C(NC(=O)c1cccc(F)c1)Nc1nc(-c2ccc(F)cc2)cc(C(F)(F)F)n1 | -13% | 0% | -26% | -27 | 12% | -1%
Cc1ccc2nc(CN3CCN(C(=O)Nc4ccc(F)cc4)CC3)oc2c1 | -8% | -1% | u | x | -17% | u
O=C(COC(=O)c1ccc(O)cc1O)Nc1cc(-c2ccccc2)nn1-c1ccccc1 | -22% | 0% | 18µM* | -58* | -9% | u
O=C(O)COc1ccccc1-c1ccccc1 | 0% | -3% | 8% | -1 | 0% | 4%
CCCN1CCN(CCCNC(=O)c2ccc3c(c2)sc2nc(-c4ccc(C)cc4)cn23)CC1 | -64% | 4% | 1.2µM* | x | u | 1.3µM*
CCc1ccccc1NC(=O)c1cc(S(=O)(=O)NC2CCCC2)ccc1F | -19% | 5% | 21µM* | x | -15% | u
CC(=C/c1ccc(C(C)C)cc1)/C=N/NC(=O)Cn1nc(C)cc1C | -10% | 2% | 29µM* | -14 | u | u
CC(C)C[C@@H](CN1C(=O)C(=O)NC[C@@H]1CC(C)C)NC(=O)Cc1ccccc1 | -2% | 0% | -15% | -4 | -1% | -9%
Oc1ccc(Br)cc1-c1ccnn1-c1ccccc1 | 8% | 4% | 10µM* | -1 | u | 21µM*
CCCn1c(=N)c(C(=O)NC2CCCC2)cc2c(=O)n3cccc(C)c3nc21 | 0% | 2% | 12µM* | -21 | -14% | u
Cc1c(C(=O)OC(C)C)sc(N)c1C(=O)OC(C)C | -38% | -5% | u | -61* | 0% | -24%
O=C(O)C1CCC(Cn2c(SCc3cc(=O)n4ccccc4n3)nc3ccsc3c2=O)CC1 (configuration not stated) | 6% | 2% | u | 39 | 17% | -14%
